Data reported in ChEMBL document CHEMBL1157539, “Thousands of chemical starting points for antimalarial lead identification” (Nature, 2010).

Key:
Assay type in all cases: functional
Plasmodium falciparum [1] = test: GSK_TCMDC: Inhibition of Plasmodium falciparum 3D7 in whole red blood cells, using parasite LDH activity as an index of growth. Test compounds present at 2uM
Plasmodium falciparum [2] = test: GSK_TCMDC: Inhibition of Plasmodium falciparum Dd2 in whole red blood cells, using parasite LDH activity as an index of growth. Test compounds present at 2uM
HepG2 = test: GSK_TCMDC: Percent inhibition of human HepG2 cell line. Test compounds present at 10uM.

Structure (SMILES): CCOC(=O)c1c(CN(CC)CC)n(-c2ccccc2)c2cc(Br)c(O)cc12
- Inhibition (Plasmodium falciparum [1]): 93%
- Inhibition (Plasmodium falciparum [2]): 46%
- Inhibition (HepG2): 14%

Structure (SMILES): CC(C)Sc1nc2c(c(=O)n1CCc1ccccc1)C1(CCCCC1)Cc1ccccc1-2
- Inhibition (Plasmodium falciparum [1]): 92%
- Inhibition (Plasmodium falciparum [2]): 5%
- Inhibition (HepG2): 8%

Structure (SMILES): O=C(NCCCCN1CCC(c2cccc3ccccc23)CC1)c1ccc(NC(=O)c2ccc(Cl)cc2)cc1
- Inhibition (Plasmodium falciparum [1]): 99%
- Inhibition (Plasmodium falciparum [2]): 39%
- Inhibition (HepG2): 20%

Structure (SMILES): O=[N+]([O-])c1cccc(-n2nc(NCc3ccc(Cl)cc3)nc2-c2ccc(F)c(C(F)(F)F)c2)c1
- Inhibition (Plasmodium falciparum [1]): 98%
- Inhibition (Plasmodium falciparum [2]): 93%
- Inhibition (HepG2): 6%

Structure (SMILES): O=c1c2ccc(F)cc2sn1-c1ccc(Cl)cc1
- Inhibition (Plasmodium falciparum [1]): 98%
- Inhibition (Plasmodium falciparum [2]): 11%
- Inhibition (HepG2): 8%

Structure (SMILES): Cc1cc(Nc2ccc(C(C)(C)C)cc2)c2[nH]ncc2n1.Cl
- Inhibition (Plasmodium falciparum [1]): 83%
- Inhibition (Plasmodium falciparum [2]): 63%
- Inhibition (HepG2): 31%

Structure (SMILES): CC1CCCC(Nc2noc(-c3sccc3Br)n2)C1 (stereo not drawn)
- Inhibition (Plasmodium falciparum [1]): 100%
- Inhibition (Plasmodium falciparum [2]): 99%
- Inhibition (HepG2): 7%

Structure (SMILES): CC(C)(C)c1ccc(CNC(=O)c2ccc(-c3nc4ccc(Cl)cc4[nH]3)cc2)cc1
- Inhibition (Plasmodium falciparum [1]): 93%
- Inhibition (Plasmodium falciparum [2]): 2%
- Inhibition (HepG2): 14%

Structure (SMILES): CCNc1cc(C(=O)N[C@@H](Cc2ccccc2)[C@H](O)CN[C@@H]2CCc3ccccc32)cc(N2CCCCS2(=O)=O)c1
- Inhibition (Plasmodium falciparum [1]): 98%
- Inhibition (Plasmodium falciparum [2]): 97%
- Inhibition (HepG2): 0%

Structure (SMILES): COc1ccc(C(=O)NC(Nc2ccc([N+](=O)[O-])cc2)C(Cl)(Cl)Cl)cc1 (stereo not drawn)
- Inhibition (Plasmodium falciparum [1]): 95%
- Inhibition (Plasmodium falciparum [2]): 83%
- Inhibition (HepG2): 15%

Structure (SMILES): CCCNC(=O)c1cncc(-c2ccc(CNCCCc3ccccc3)cc2)c1.O=C(O)C(F)(F)F
- Inhibition (Plasmodium falciparum [1]): 100%
- Inhibition (Plasmodium falciparum [2]): 29%
- Inhibition (HepG2): 0%
